Only some compounds are listed: those with a hit (about 3.5% of all), similar ones and a draw of the others.
TEAD-YAP inh: TEAD-YAP interaction inhibition; AID 1259422; actives 1.4% (n = 640,000); HEK-TIYL cells, TEAD-Gal4/YAP UAS-luciferase luminescence; inhibition, % at 9.12 µM; in the data active means inhibition above about 32%;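 further: 0% = median of test compound wells and 100% = reference inhibitor wells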
FBW7 act: activators of human E3 ligase FBW7; AID 1259310; Q969H0; normalized activity (activation), % at 26.1 µM; actives 0.13% (n = 650,000); AlphaScreen FBW7–phospho-cyclin E peptide binding, activator screen; in the data active means normalized activity above about 1.9%;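 further: purified mutant Fbw7 with reduced substrate affinity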
Target sequence (Q969H0 whole entry, looked up): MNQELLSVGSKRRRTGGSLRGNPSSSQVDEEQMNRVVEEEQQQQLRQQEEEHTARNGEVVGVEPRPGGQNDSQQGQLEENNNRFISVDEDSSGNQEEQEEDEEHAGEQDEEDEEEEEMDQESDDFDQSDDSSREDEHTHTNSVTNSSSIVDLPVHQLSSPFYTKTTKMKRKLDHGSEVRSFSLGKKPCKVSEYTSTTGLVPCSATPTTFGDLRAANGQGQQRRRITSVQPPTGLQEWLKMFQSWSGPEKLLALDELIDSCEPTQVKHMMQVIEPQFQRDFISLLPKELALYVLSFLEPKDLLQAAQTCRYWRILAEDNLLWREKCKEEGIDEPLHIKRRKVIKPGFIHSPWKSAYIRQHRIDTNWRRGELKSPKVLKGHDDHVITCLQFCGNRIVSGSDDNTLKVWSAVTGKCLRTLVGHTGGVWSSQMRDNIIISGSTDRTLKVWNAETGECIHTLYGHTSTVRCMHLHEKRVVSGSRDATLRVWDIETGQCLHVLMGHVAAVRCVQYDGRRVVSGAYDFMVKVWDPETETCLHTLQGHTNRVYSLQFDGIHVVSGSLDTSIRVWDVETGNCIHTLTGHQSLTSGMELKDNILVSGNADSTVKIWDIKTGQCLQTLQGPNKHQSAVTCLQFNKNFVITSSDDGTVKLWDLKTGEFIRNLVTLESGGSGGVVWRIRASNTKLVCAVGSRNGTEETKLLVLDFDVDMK
GPR151 activ: human GPR151 activation; Q8TDV0; PathHunter beta-arrestin GPR151 cells, luminescence; activation, % at 11.2 µM; actives 1% (n = 650,000); AID 1508602; in the data active means activation above about 4.9%;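 further: 0% = median of compound wells and 100% = cells with positive control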
MITF primary: inhibitors of human MITF | actives 0.91% (n = 650,000) | AID 1259374 | inhibition, % at 2.6 µM | AlphaScreen MITF homodimerization, bead proximity signal | O75030; in the data active means inhibition above about 50%;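 further: 0% = vehicle wells with protein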
MITF inh conf: human MITF inhibition, confirmation. shares compounds with MITF primary. AlphaScreen MITF homodimerization, biotin/His-MITF beads. inhibition, % at 2.6 µM. actives 16% (n = 4,700). AID 1259372;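 active means inhibition above a cutoff derived from the DMSO control wells, cut at about 28% in these data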;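 further: 0% = MITF dimer wells with DMSO only; inhibitors lower the bead chemiluminescence by keeping MITF from dimerizing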
AS interf ctr: counter-screen: compounds optically interfering with AlphaScreen | shares compounds with MITF primary | LysRS AlphaScreen counterscreen, signal interference, triplicate | inhibition, % at 2.6 µM | actives 7.6% (n = 4,700) | AID 1259376;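 active means inhibition above a cutoff derived from the DMSO control wells, cut at about 30% in these data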
Active calls of the source: *; . = no result given.

SMILES	TEAD-YAP inh	FBW7 act	GPR151 activ	MITF primary	MITF inh conf	AS interf ctr
O=C(Cn1nnc(-c2ccc(S(=O)(=O)N3CCCC3)cc2)n1)NCC1CCCO1 (stereo unspecified)	2	0	2	0	.	.
c1cncc(CN2CCN(Cc3cccnc3)CC2)c1	9	0	0	60*	3	-1
CCOC(=O)c1c(NC(=O)CN(C)Cc2ccccc2)sc2c1CC(C)(C)NC2(C)C	8	-1	1	65*	0	7
CC(C)(c1ccccc1)c1ccc(OCC(O)CNC2CCS(=O)(=O)C2)cc1 (stereo unspecified)	-3	0	0	77*	-18	7
CC(NC(=O)c1cc(-c2ccccc2Cl)nc2ccccc12)c1ccccc1 (stereo unspecified)	18	0	0	15	.	.
O=C(c1ccc(F)cc1)N1CCN(Cc2ccc3ccccc3c2)CC1	15	1	3	58*	-8	-6
CCN1CCN(C2CCN(Cc3cc(OC)ccc3OC)CC2)CC1	10	0	0	61*	-5	-6
Oc1c(Br)cc(Br)c2cccnc12	8	0	0	21	.	.
O=C(NCc1ccc2c(c1)OCO2)C1CCC(CNc2nc(=S)[nH]c3ccccc23)CC1 (stereo unspecified)	0	0	0	57*	-13	-5
O=C(c1ccco1)N1CCN(Cc2cccnc2)CC1	7	0	-1	66*	3	-1
CC(=O)OC[C@H]1O[C@H](C/C=N/O[C@@H](C)c2cn([C@H](CO)Cc3ccccc3)nn2)C=C[C@@H]1OC(C)=O	.	0	1	15	.	.
COc1ccc(N(CC(O)CN(C)C)S(=O)(=O)c2ccc(C)cc2)cc1 (stereo unspecified)	-2	0	-1	-11	.	.
O=C1/C(=C/c2ccc(Br)cc2)C=C(c2ccccc2)N1c1ccc(Cl)cc1Cl	2	1	1	10	.	.
Cc1cccc(C(=O)N/N=C/c2ccccc2F)c1	-9	0	0	-9	.	.
O=C1N[C@H](CO)C(=O)N2C[C@@H](NCc3ccsc3)C[C@@H]12	-30	0	0	-15	.	.
COc1ccc(Br)cc1/C=N/NC(=O)c1ccccc1	-45	0	-1	-8	.	.
COc1ccc(C(=S)N2CCCCC2)cc1OC(=O)CCc1ccccc1	4	0	1	61*	10	15
CCOc1ccc(-n2c(CNC(=O)c3ccco3)nnc2SCC(=O)Nc2ccc(F)cc2)cc1	-1	0	0	-7	.	.
O=C(C1CCCN(C2CCN(Cc3ccccc3)CC2)C1)N1CCN(c2ccccc2)CC1 (stereo unspecified)	14	0	-1	73*	6	17
Cc1ccc(N(C(=O)C(Cl)(Cl)Cl)C2C=CS(=O)(=O)C2)cc1 (stereo unspecified)	-2	0	1	8	.	.
CCS(=O)(=O)N1CCN(Cc2cccc(OC)c2)CC1	13	0	-1	57*	10	18
O=C(Nc1ccc(Oc2ccccc2)cc1)c1ccc(-c2ccccc2)cc1	-6	0	-1	-1	.	.
COc1ccccc1OCCn1cc(/C=C2/C(=N)N3N=C(C(C)C)SC3=NC2=O)c2ccccc21	5	0	0	5	.	.
c1ccc(-c2cc(N3CCOCC3)nc(-c3ccccn3)n2)nc1	45*	-1	-1	113*	117*	100*
CC(=O)C1=C(O)C(=O)N(CC#N)C1c1ccc(O)cc1 (stereo unspecified)	7	0	1	2	.	.
SMILES	TEAD-YAP inh	FBW7 act	GPR151 activ	MITF primary	MITF inh conf	AS interf ctr
Cc1cc(OCCCCN2CCCC2)ccc1[N+](=O)[O-]	-3	0	-1	82*	24	1
FC(F)(F)c1ccccc1CN1CCN(C2CCCCCC2)CC1	8	0	1	78*	9	24
CCOC(=O)c1c(NC(=O)Cc2ccccc2)sc(C(=O)Nc2cccc(OC)c2)c1C	-2	0	0	9	.	.
O=C(CSc1nc2ccc(NC(=O)c3ccccc3)cc2s1)NCc1ccccc1	-18	0	2	18	.	.
CCOC(=O)C1=C(C)N=c2s/c(=C/c3ccccc3OCc3ccc(F)cc3)c(=O)n2C1c1ccccc1OC(C)C (stereo unspecified)	-4	0	-1	3	.	.
CC1CCCN(c2nc3c(c(=O)[nH]2)CCN(Cc2ccccc2F)C3)C1 (stereo unspecified)	-21	0	0	15	.	.
O=S(=O)(c1ccc2c(c1)CCCC2)N1CCN(c2cc(N3CCCC3)ncn2)CC1	0	1	0	16	.	.
c1cncc(CN2CCN(Cc3ccc4ccccc4c3)CC2)c1	14	0	0	81*	10	12
CCOC(=O)c1ccc(NC(=O)c2ccc(Cl)c(S(=O)(=O)N3CCOCC3)c2)cc1	73*	0	3	11	.	.
CN(Cc1cc(Cl)c(O)c2ncccc12)C1CCCCC1	70*	-1	2	106*	104*	101*
Cc1ccc(Oc2ccc(OCC(=O)NCC3CCCO3)cc2)cc1 (stereo unspecified)	16	0	0	75*	0	11
N#C/C(=C\c1cccc(Cl)c1)C(=O)NCc1ccccc1	1	0	0	1	.	.
COc1ccc(CN2CCN(C3CCCCC3)CC2)c(OC)c1OC	8	0	1	76*	-4	2
O=C(Nc1ccccc1Cl)c1ccccc1[N+](=O)[O-]	1	0	0	-8	.	.
Cc1ccc2cc(CN(CCO)C(=O)c3ccc(Cl)cc3)c(=O)[nH]c2c1	-10	0	-1	54*	22	9
O=c1[nH]c(=O)n(Cc2cccs2)c(O)c1C=NCc1cccs1	6	0	1	1	.	.
C=CCn1c(CNC(=O)c2ccccc2F)nnc1SCC(=O)Nc1cccc(C)c1	10	0	-1	5	.	.
Fc1ccc(CN2CCN(Cc3ccc4ccccc4c3)CC2)cc1	-7	0	1	79*	20	14
Cc1cccc(NC2=C(C(=O)c3ccc(Cl)cc3)C(c3ccc(F)cc3)N(CCCCCC(=O)O)C2=O)c1 (stereo unspecified)	-17	0	1	79*	-3	-1
O=C(c1ccc(F)cc1)N1CCN(Cc2cccnc2)CC1	1	0	-1	72*	8	6
O=C(Nc1ccc(I)cc1)Nc1ccc([N+](=O)[O-])cc1	3	0	1	19	.	.
Cc1ccc(C(C)(C)C)c(OCCOCCN(C)C)c1	0	0	-1	68*	-3	-8
Clc1ccc(-c2csc3ncnc(NCCCN4CCOCC4)c23)cc1	-2	0	1	96*	-14	-5
COc1cc(CN2CCN(C(=O)CC(C)C)CC2)cc(OC)c1	2	0	0	53*	11	10
CCOC(=O)N1CCN(C(c2ccccn2)c2c(C)[nH]c3ccccc23)CC1 (stereo unspecified)	4	0	-1	7	.	.
COc1ccc(F)c(CN2CCC(C3(CCc4ccccc4)NC(=O)NC3=O)CC2)c1 (stereo unspecified)	4	0	1	81*	2	-2
Cc1ccc(OCCN2CCOCC2)c([N+](=O)[O-])c1	0	0	1	46	.	.
